Structures are written as SMILES.

For this experiment, the target named is Estrogen receptor (Homo sapiens) (UniProt P03372). In words: ERalpha ligand binders by competition, primary screen, cell-based, Cos7 ERalpha-GFP, flow cytometry (AID 1211).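 Also: 0% = DMSO vehicle wells and 100% = no E2-Alexa633 signal left.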 Conditions: fluorescent ligand competition, binding inhibition, at 0.1 µM, stronger effect = higher value. On the technique in general: Flow cytometry measures light scatter and fluorescence of single cells or particles in a stream.
Sequence of Estrogen receptor (Homo sapiens) (P03372 whole entry, looked up): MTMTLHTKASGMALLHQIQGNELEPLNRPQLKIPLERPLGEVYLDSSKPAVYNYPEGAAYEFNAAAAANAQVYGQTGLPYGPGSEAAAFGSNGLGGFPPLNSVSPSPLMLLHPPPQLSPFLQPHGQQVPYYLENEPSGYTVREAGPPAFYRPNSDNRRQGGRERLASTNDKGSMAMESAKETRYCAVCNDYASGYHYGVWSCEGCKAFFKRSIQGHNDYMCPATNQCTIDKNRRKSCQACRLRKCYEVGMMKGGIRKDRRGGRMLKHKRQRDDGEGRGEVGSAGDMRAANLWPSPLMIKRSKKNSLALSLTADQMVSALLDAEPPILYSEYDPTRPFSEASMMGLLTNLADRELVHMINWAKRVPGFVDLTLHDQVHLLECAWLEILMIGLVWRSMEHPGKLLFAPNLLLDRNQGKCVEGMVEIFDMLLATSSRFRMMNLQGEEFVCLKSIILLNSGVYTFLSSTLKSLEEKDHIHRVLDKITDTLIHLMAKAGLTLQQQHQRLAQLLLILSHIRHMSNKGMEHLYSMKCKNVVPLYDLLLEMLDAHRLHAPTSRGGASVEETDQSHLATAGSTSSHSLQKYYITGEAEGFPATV
For the compound `CCOC(=O)c1c(C)[nH]c(C)c1C(=O)CSc1nnc(-c2cc(OC)c(OC)c(OC)c2)o1`, the inhibition of ligand binding is 38%.
For `Cc1cc(C)cc(OCC(=O)Nc2ccc(N3CCCC3)cc2)c1`, the inhibition of ligand binding was determined as 17%.
In turn, `CCOC(=O)C1CCCN(C(=O)c2cc3ncc(Br)cn3n2)C1` (stereo not drawn) showed an inhibition of ligand binding of 41%.
In the case of `Cc1ccccc1CSCC(=O)NC(=O)NCc1ccco1` it was 27%.
In the case of `O=C(O)c1ccc(Cl)c2c1C1C=CCC1C(c1ccccn1)N2` (stereo not drawn) it was 10%.
In the case of `COc1nnc(-c2ccc(C(=O)N3C[C@@H]4C[C@H](C3)c3cccc(=O)n3C4)cc2)c2ccccc12` it was 6%; in that of `Cc1nn2cc(-c3ccc(N)cc3)nc2s1`, 53%; in that of `CCCOc1ccc(-c2nn(-c3ccccc3)cc2/C=C2\SC(N)=NC2=O)cc1`, 13%.
With `CCOC(=O)Cc1cc(-c2ccc(O)cc2)nc2ccc3ccccc3c12`, the inhibition of ligand binding came to 15%.
In the case of `O=C(O)C1Nc2c(C(=O)N3CCOCC3)cccc2C2C=CCC12` (stereo not drawn) it was 15%; in that of `O=C(Nc1ccc2c(c1)nc1n2CCSC1)c1ccco1`, 42%; in that of `COc1ccc(-c2nn(-c3ccccc3)cc2/C=C2/SC(=S)N(Cc3ccco3)C2=O)c(C)c1`, 67%.
With `CC(C)(C)OC(=O)N1CCN(c2ccc(NC(=O)Cn3nnc(-c4ccccc4)n3)cc2)CC1` the figure was 24%; with `COc1ccc2[nH]c3nc(SCc4nnc(-c5ccc(C)cc5)o4)nnc3c2c1`, 3%; with `O=C(Nc1cnn(C23CC4CC(CC(C4)C2)C3)c1)c1cnn2c(C(F)(F)F)cc(-c3ccco3)nc12`, 25%.
In the case of `C/C=C(/C(=C/C)c1ccc(O)cc1)c1ccc(O)cc1` it was 87%; in that of `COc1ccc(C)cc1-n1nnnc1SCC(=O)NC(=O)NCc1ccco1`, 26%.
Take `C/C(N)=C(/C#N)C(=O)CSc1nnnn1-c1ccc(C)cc1`: the inhibition of ligand binding amounted to 14%.
With `CCCCCc1nnc(NC(=O)Cc2cccs2)s1`, the inhibition of ligand binding worked out at 8%.
In the case of `Cc1ccc(-c2cc(C(=O)NCc3ccco3)c3ccccc3n2)o1` it was 58%.
With `O=C(Cn1c(=O)n(Cc2ccco2)c(=O)c2c3c(sc21)CCCCC3)Nc1ccccc1` the figure was 39%; with `O=C(Nc1cccc2cccc(NC(=O)c3ccco3)c12)c1ccco1`, 46%; with `Cc1ccc(-c2nnc(-c3ccc(NC(=O)c4ccco4)cc3)o2)cc1`, 8%.
`COc1ccc(N2C(=O)c3ccccc3NC2c2ccc(OC)c(CSc3ccccn3)c2)cc1` (stereo not drawn) yielded an inhibition of ligand binding of 19%.
With `O=c1c(OC2OC(CO)C(O)C(O)C2O)c(-c2ccc(O)c(O)c2)oc2cc(O)cc(O)c12` (stereo not drawn) the figure was 33%.
In the case of `Cc1cc(Cl)ccc1OCC(=O)OC(C)C(=O)N(C)C` (stereo not drawn) it was 53%.
The compound `O=C(NCc1ccco1)c1cc2ccc(O)cc2oc1=O` had an inhibition of ligand binding of 46%.
In the case of `C/C(N)=C(/C#N)C(=O)CSc1nnc(Nc2ccccc2C)s1` it was 18%; in that of `O=C1c2ccccc2C(=O)N1/N=C/c1ccc(O)c(O)c1`, 23%; in that of `O=C(COC(=O)CC1CCCC1)Nc1cc2c(cc1Cl)C(=O)c1ccccc1C2=O`, 24%.
In the case of `COc1ccc(OC)c(NC(=O)c2cc(-c3ccc(C)cc3O)n[nH]2)c1`, the inhibition of ligand binding amounted to 5%.
With `O=C(Cc1cccs1)Nc1nncs1` the figure was 13%; with `CCc1ccc(NC(=O)c2noc3c2CCC3)cc1`, 9%; with `Cc1ccc(S(=O)(=O)Cc2ccc(C(=O)N3CCc4ccccc4C3)o2)cc1`, 57%.
In turn, `O=C1C=CC(O)(c2cc(=O)c3c(O)cc(O)cc3o2)C=C1` had an inhibition of ligand binding of 42%.
With `Cc1ccc2c(Cl)cc(Cl)c(OCC(=O)NCc3ccco3)c2n1` the figure was 18%; with `CCOC(=O)c1c(NC(=O)CSc2nnc(-c3ccccc3)o2)sc(C(C)=O)c1C`, 33%; with `Cc1c2cc(O)c(=O)cc-2oc2cc(O)c(O)cc12`, 51%.

(Values after PubChem BioAssay AID1211 (NMMLSC, 2008).)
